# Screening results (PubChem BioAssay)
# These entries were drawn from the full list.
# aSyn UTR act: Activators via SNCA 5'UTR binding, MLPCN; 300,000 compounds, 7.1% hits; activity score, % (tested at 7.5 µM), hits read low; AID 1814; alpha-synuclein 5'UTR reporter, activators screen; in the data active = activity score below about -60%
# The depositor's hits bear a star.
SMILES,aSyn UTR act
Cc1cc(OCc2cc(C(=O)N(C)Cc3ccccn3)no2)cc(C)c1Cl,-76.9*
Cc1ccc(N=Nc2c(O)ccc3n[nH]nc23)cc1,-196.2*
CN1/C(=C/C(=O)c2ccc(Cl)cc2)Sc2cc3c(cc21)OCO3,-160.1*
CCCc1ccc(C(=O)NNc2ccccc2F)cc1,-110.2*
Cc1ccc(NCc2nc3ccccc3n2CCOc2ccccc2)cc1,-136.3*
CN1C(=O)/C(=C/C=C2\SCCN2C)N(C)C1=S,-176.6*
Cn1cc(-c2nnc(-c3ccccc3)o2)c2ccccc21,-64.2*
CC(C)c1ccc(/C=N/N2CCCCC2)cc1,-143.3*
COc1nc(NCCN2CCOCC2)nc(Nc2ccccc2)n1,-101.2*
Fc1cccc(F)c1CSc1nc2ccccc2[nH]1,-126.6*
COc1ccc(-c2cn3ccc4ccccc4c3n2)cc1,-102.6*
Cc1ccccc1NC1=C(Cl)C(=O)N(C2CCCCC2)C1=O,-132.8*
O=C(NCCc1ccccc1)c1c(O)c2ccccc2[nH]c1=O,-118.6*
Cc1ccc(C(=O)Nc2ccc3c(c2)CCC3)cc1S(=O)(=O)N1CCOCC1,-108.2*
O=C(COC(=O)c1ccc2[nH]c3c(c2c1)CCCC3)Nc1ccccc1,-63.9*
COc1ccc(-n2nc3cc(C)c(NC(=O)c4cccnc4)cc3n2)cc1,-82.5*
COc1cc(/C=C2\Oc3cc(O)ccc3C2=O)ccc1O,-194.5*
Cc1ccccc1NC(=O)Nc1ccc2c(c1)CCC2,-140.9*
O=[N+]([O-])c1cc(-c2cnc3ccccc3n2)ccc1Oc1ccc(Cl)cc1,-64.8*
CCN1C(=S)SC(=O)C1=C1C=C(C)N(Cc2ccco2)C(C)=C1,-131.5*
O=C(Nc1ccc(Nc2ccccc2)cc1)c1ccc(F)cc1,-74.8*
CC(C)(C)n1nc(-c2ccc(Cl)cc2)c2c(N)ncnc21,104.6
O=C(O)COn1c(-c2ccc(Cl)cc2)nc2ccc(Cl)cc21,-123.4*
Cc1nn(C)c(C)c1CNC(=O)Nc1ccc2c(c1)OCO2,-72.1*
Cc1ccc(C(=O)Nc2cccc(Oc3ccccc3)c2)o1,-125.7*
SMILES,aSyn UTR act
O=C(/C=C/c1ccccc1Cl)NCCc1ccccc1,-175.9*
N/C(=N\OC(=O)Cc1ccccc1)c1ccccn1,-76.6*
Oc1ccc(/C=N/Nc2ccnc3cc(Cl)ccc23)cc1O,-78.5*
CC(=O)c1ccc(OCc2cc(C(=O)N(C)Cc3ccccn3)no2)cc1,-64.9*
COCC1CCN(C(=O)c2ccc3oc(CCCc4ccccc4)nc3c2)C1 (stereo not drawn),-95.3*
CC(C)(C)c1ccc(OCC(=O)O/N=C(\N)c2ccncc2)cc1,-76.7*
O=C(CSc1nc2ccc(Cl)cc2[nH]1)c1cccs1,-112.9*
O=C(CCCCN1CCCCC1)c1ccc2c(c1)Cc1ccccc1-2,-64.6*
Cc1ccc(NC(=O)c2c(C)nn(-c3ccccc3)c2Cl)cc1,-81.4*
COc1ccccc1NC(=O)COc1ccc2c(c1)OCO2,-75.7*
O=C(Nc1ccccc1F)c1cc(Cl)sc1Cl,-62.5*
O=C(NCC1CCCO1)Nc1ccc(Cl)cc1 (stereo not drawn),-73.0*
Cc1ccc(/C=N/n2cnc3sc(-c4ccccc4)cc3c2=O)o1,-109.5*
CC(C)Cc1cc(C(=O)NCc2cccs2)no1,-164.4*
Cc1ccc(OCc2cc(C(=O)N3CCC(C(O)C(C)C)CC3)no2)cc1C (stereo not drawn),-80.0*
COc1ccc(/C=C2/SC(=S)N(CC(=O)O)C2=O)cc1OCc1ccc(Cl)cc1,-131.6*
CN1CCN(C(c2ccc(Cl)cc2)c2cc(Cl)c3cccnc3c2O)CC1 (stereo not drawn),77.1
COc1ccc(NC(=S)Nc2ncccc2C)cc1OC,-106.6*
Cn1c(N2CCOCC2)c(/C=N/OC(=O)c2ccc(F)cc2)c2ccccc21,72.7
C=CCOc1ccc2c(c1)C(=NO)c1cc(OCC=C)ccc1-2,-94.0*
Cc1ccccc1OCC(=O)O/N=C(\N)Cc1cccs1,-62.7*
COc1cccc(C(=O)Nc2ccc(N3CCN(C(=O)c4cccs4)CC3)cc2)c1,-162.0*
O=C(Nc1ccc(Cl)c(S(=O)(=O)N2CCOCC2)c1)c1ccc2c(c1)OCCO2,-64.9*
CC(=O)N1CCN(c2ccc(Nc3ncnc4c3oc3ccccc34)cc2)CC1,-81.4*
CC(=O)Nc1ccc(Nc2ncnc3c2cnn3-c2ccccc2)cc1,-110.0*
SMILES,aSyn UTR act
COc1ccccc1Nc1nnc(SCC(=O)N2CCCC2)s1,-77.0*
CCC(=O)N1CCN(c2ccc(NC(=O)c3ccco3)cc2)CC1,-93.6*
CCCCNc1nc2cccnc2s1,-78.3*
COc1ccc(NC(=O)Cn2nnc(-c3ccccc3NC(=O)c3cccs3)n2)cc1,-168.6*
Cc1ccc2nc(SC(C)C(=O)N3CCCC3)[nH]c2c1 (stereo not drawn),-75.4*
CCCCN=C1NN=C(c2cccc([N+](=O)[O-])c2)CS1,-67.9*
O=C(NCCc1ccc(Cl)cc1)c1cccs1,-156.2*
CCOc1cc(CNCCCN2CCOCC2)cc(Br)c1OCc1ccccc1Cl,96.4
C(=C\c1nc(N2CCCC2)c2ccccc2n1)/c1ccccc1,-105.8*
Cc1cccc(NC(=O)CSc2nnc(-c3n[nH]c4ccccc34)o2)c1,-180.0*
Cc1csc(NC(=O)c2ccc(C)o2)n1,-160.8*
